The binders below were run against ScBbc1 (assay: SPOT peptide array binding signal intensity (averaged, normalized) (arbitrary units (background-subtracted, floor 0; scale differs between SH3 domains)); higher = stronger binding of the SH3 domain to the peptide).
How it was run: (§1)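 Cellulose membranes carried synthetic 15-mer peptides with cysteines swapped for serines. These were incubated overnight at 4°C with 10 μg/ml of GST-fused SH3 domains from four yeast species in TBS-based blocking buffer. Binding signal, detected with anti-GST antibody and quantified in Genespotter, is the normalized, background-subtracted spot intensity averaged over replicates, in arbitrary units specific to each domain.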

Binder	SPOT peptide array binding signal intensity
DTIDNVKSKIQDKEG	≤ 0

Each binder was assayed against ScBem1-D1 in the same assay as above.
How it was run: as §1

Binder	SPOT peptide array binding signal intensity
DTIDNVKSKIQDKEG	≤ 0

The binders below were run against ScBzz1-D1 in the same assay as above.
How it was run: as §1

Binder	SPOT peptide array binding signal intensity
DTIDNVKSKIQDKEG	12

The binders below were run against ScBzz1-D2 in the same assay as above.
How it was run: as §1

Binder	SPOT peptide array binding signal intensity
DTIDNVKSKIQDKEG	≤ 0

The binders below were run against ScCyk3 in the same assay as above.
How it was run: as §1

Binder	SPOT peptide array binding signal intensity
DTIDNVKSKIQDKEG	≤ 0

Each binder was assayed against ScFus1 in the same assay as above.
How it was run: as §1

Binder	SPOT peptide array binding signal intensity
DTIDNVKSKIQDKEG	≤ 0

What follows are binders tested against ScHof1 in the same assay as above.
How it was run: as §1

Binder	SPOT peptide array binding signal intensity
DTIDNVKSKIQDKEG	≤ 0

What follows are binders tested against ScHse1 in the same assay as above.
How it was run: as §1

Binder	SPOT peptide array binding signal intensity
DTIDNVKSKIQDKEG	≤ 0

What follows are binders tested against ScLsb1 in the same assay as above.
How it was run: as §1

Binder	SPOT peptide array binding signal intensity
DTIDNVKSKIQDKEG	≤ 0

These binders were tested against ScLsb2 in the same assay as above.
How it was run: as §1

Binder	SPOT peptide array binding signal intensity
DTIDNVKSKIQDKEG	≤ 0

The binders below were run against ScLsb3 in the same assay as above.
How it was run: as §1

Binder	SPOT peptide array binding signal intensity
DTIDNVKSKIQDKEG	≤ 0

These binders were tested against ScLsb4 in the same assay as above.
How it was run: as §1

Binder	SPOT peptide array binding signal intensity
DTIDNVKSKIQDKEG	≤ 0

What follows are binders tested against ScMyo3 in the same assay as above.
How it was run: as §1

Binder	SPOT peptide array binding signal intensity
DTIDNVKSKIQDKEG	≤ 0

These binders were tested against ScMyo5 in the same assay as above.
How it was run: as §1

Binder	SPOT peptide array binding signal intensity
DTIDNVKSKIQDKEG	1

The binders below were run against ScNbp2 in the same assay as above.
How it was run: as §1

Binder	SPOT peptide array binding signal intensity
DTIDNVKSKIQDKEG	≤ 0

What follows are binders tested against ScPex13 in the same assay as above.
How it was run: as §1

Binder	SPOT peptide array binding signal intensity
DTIDNVKSKIQDKEG	≤ 0

What follows are binders tested against ScRvs167 in the same assay as above.
How it was run: as §1

Binder	SPOT peptide array binding signal intensity
DTIDNVKSKIQDKEG	≤ 0

Each binder was assayed against ScSho1 in the same assay as above.
How it was run: as §1

Binder	SPOT peptide array binding signal intensity
DTIDNVKSKIQDKEG	≤ 0

Each binder was assayed against ScSla1-D1-D2 in the same assay as above.
How it was run: as §1

Binder	SPOT peptide array binding signal intensity
DTIDNVKSKIQDKEG	≤ 0

Each binder was assayed against ScSla1-D3 in the same assay as above.
How it was run: as §1

Binder	SPOT peptide array binding signal intensity
DTIDNVKSKIQDKEG	≤ 0

Each binder was assayed against SpAbp1-D1 in the same assay as above.
How it was run: as §1

Binder	SPOT peptide array binding signal intensity
DTIDNVKSKIQDKEG	≤ 0

The binders below were run against SpBbc1 in the same assay as above.
How it was run: as §1

Binder	SPOT peptide array binding signal intensity
DTIDNVKSKIQDKEG	≤ 0

The binders below were run against SpBzz1-D1 in the same assay as above.
How it was run: as §1

Binder	SPOT peptide array binding signal intensity
DTIDNVKSKIQDKEG	≤ 0

These binders were tested against SpBzz1-D2 in the same assay as above.
How it was run: as §1

Binder	SPOT peptide array binding signal intensity
DTIDNVKSKIQDKEG	≤ 0

These binders were tested against SpCyk3 in the same assay as above.
How it was run: as §1

Binder	SPOT peptide array binding signal intensity
DTIDNVKSKIQDKEG	≤ 0

The binders below were run against SpHof1 in the same assay as above.
How it was run: as §1

Binder	SPOT peptide array binding signal intensity
DTIDNVKSKIQDKEG	≤ 0

Each binder was assayed against SpHof1-2 in the same assay as above.
How it was run: as §1

Binder	SPOT peptide array binding signal intensity
DTIDNVKSKIQDKEG	≤ 0

What follows are binders tested against SpHof1-3 in the same assay as above.
How it was run: as §1

Binder	SPOT peptide array binding signal intensity
DTIDNVKSKIQDKEG	7.75

Each binder was assayed against SpHse1 in the same assay as above.
How it was run: as §1

Binder	SPOT peptide array binding signal intensity
DTIDNVKSKIQDKEG	≤ 0

These binders were tested against SpLsb1 in the same assay as above.
How it was run: as §1

Binder	SPOT peptide array binding signal intensity
DTIDNVKSKIQDKEG	≤ 0

These binders were tested against SpLsb4 in the same assay as above.
How it was run: as §1

Binder	SPOT peptide array binding signal intensity
DTIDNVKSKIQDKEG	≤ 0

Each binder was assayed against SpMyo1 in the same assay as above.
How it was run: as §1

Binder	SPOT peptide array binding signal intensity
DTIDNVKSKIQDKEG	≤ 0

These binders were tested against SpNbp2 in the same assay as above.
How it was run: as §1

Binder	SPOT peptide array binding signal intensity
DTIDNVKSKIQDKEG	≤ 0

What follows are binders tested against SpPex13 in the same assay as above.
How it was run: as §1

Binder	SPOT peptide array binding signal intensity
DTIDNVKSKIQDKEG	≤ 0

What follows are binders tested against SpRvs167 in the same assay as above.
How it was run: as §1

Binder	SPOT peptide array binding signal intensity
DTIDNVKSKIQDKEG	≤ 0

Each binder was assayed against SpSla1-D1-D2 in the same assay as above.
How it was run: as §1

Binder	SPOT peptide array binding signal intensity
DTIDNVKSKIQDKEG	≤ 0

The binders below were run against SpSla1-D3 in the same assay as above.
How it was run: as §1

Binder	SPOT peptide array binding signal intensity
DTIDNVKSKIQDKEG	≤ 0
